Results filed as inconclusive are left out. Activity calls are given as the source filed them. Unless noted, calls follow the shape of the dose curve; as a rule, active = well fitted curve in the direction sought with a large enough effect; inconclusive = small, poorly fitted or top-dose-only effect, or another doubt; inactive = no such curve, though single readings can be large; an effect the other way counts as inactive or inconclusive.
Key:
[1] = target: Glucocorticoid receptor (Homo sapiens) (UniProt P04150); experiment: GR-GFP Redistribution (AID 450;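 active = compounds whose dose series gives a full or clear partial fitted curve of increased nuclear translocation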; also: potency is read from the fitted curve at half-maximal effect); details: U2OS GR-GFP nuclear translocation, laser cytometry, 2 h
Sequence of Glucocorticoid receptor (Homo sapiens) (P04150 whole entry, looked up, the tested form may be a part): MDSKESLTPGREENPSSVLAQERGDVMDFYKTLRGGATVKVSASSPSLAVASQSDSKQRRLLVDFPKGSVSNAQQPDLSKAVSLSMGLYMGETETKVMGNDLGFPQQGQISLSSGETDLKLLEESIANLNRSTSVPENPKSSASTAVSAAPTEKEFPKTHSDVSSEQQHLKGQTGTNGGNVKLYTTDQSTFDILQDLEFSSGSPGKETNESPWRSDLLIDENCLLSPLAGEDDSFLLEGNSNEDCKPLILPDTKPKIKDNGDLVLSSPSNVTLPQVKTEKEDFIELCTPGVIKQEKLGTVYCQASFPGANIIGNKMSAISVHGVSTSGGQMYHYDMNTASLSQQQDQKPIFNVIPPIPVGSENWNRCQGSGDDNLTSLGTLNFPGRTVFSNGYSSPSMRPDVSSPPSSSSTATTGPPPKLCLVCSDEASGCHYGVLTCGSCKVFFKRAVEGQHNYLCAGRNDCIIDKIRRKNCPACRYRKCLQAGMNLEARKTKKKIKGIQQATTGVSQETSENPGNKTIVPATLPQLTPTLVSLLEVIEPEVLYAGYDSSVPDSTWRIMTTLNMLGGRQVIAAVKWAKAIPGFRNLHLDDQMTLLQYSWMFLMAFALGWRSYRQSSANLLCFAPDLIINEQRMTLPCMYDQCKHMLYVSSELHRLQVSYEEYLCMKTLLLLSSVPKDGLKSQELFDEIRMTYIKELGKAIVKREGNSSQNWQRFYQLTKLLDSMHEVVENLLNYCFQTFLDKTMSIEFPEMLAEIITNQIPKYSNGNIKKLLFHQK

[2] = target: Glucocorticoid receptor (Homo sapiens) (UniProt P04150); experiment: GR-EFC Redistribution (AID 451; calls by dose curve; also: potency is read from the fitted curve at half-maximal effect); details: CHO-K1 GR-EFC translocation, beta-gal luminescence, 2 h
Summary of the method: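 CHO-K1 cells expressing nuclear EA and GR-ED fragments of b-gal; compounds titrated up to 46 uM final, 2 h at 37 C. GR nuclear translocation read as complemented b-gal luminescence after 1 h RT detection.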

[3] = target: Mitogen-activated protein kinase 10 (Mus musculus) (UniProt Q61831); experiment: JNK3 AlphaScreen Assay (AID 530; active = well fitted curve in either direction with a large enough effect, not every such curve was filed as active;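 also: kinase came from lysate of stimulated human HepG2 cells; signal reports phosphorylation of biotinylated GST-cJun 1-79 at Ser73 with 10 µM ATP; % is scaled to controls: 0 for no effect and ±100 for the full control effect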)
Summary of the method: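 qHTS format: compounds tested as titrations against IL-1beta/TNF-alpha-activated HepG2 lysate JNK3 with biotin-GST-cJun substrate and 10 uM ATP at room temperature. Loss of anti-phospho-cJun AlphaScreen signal indicates inhibition.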

[4] = qHTS Assay for Lipid Storage Modulators (AID 1519; calls by dose curve; as to activity change, negative = inhibition: % is scaled to controls: 0 for no effect and ±100 for the full control effect); details: Drosophila S3 cells, BODIPY lipid droplet/cell ratio, laser cytometry, cells loaded with oleic acid
Summary of the method: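 Cells seeded at 5,000 per well were treated with compounds over a concentration series and loaded with oleic acid (400 uM, as added). Lipid droplet fluorescence (488 nm excitation, 500-530 nm channel) was read by laser-scanning cytometry and normalized to 20 uM Triacsin C.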

[5] = target: DNA dC->dU-editing enzyme APOBEC-3G (Homo sapiens) (UniProt Q9HC16); experiment: qHTS for inhibitors of Vif-A3G interactions: Validation (AID 588379); also: 0% is about no effect
Sequence of DNA dC->dU-editing enzyme APOBEC-3G (Homo sapiens) (Q9HC16 whole entry, looked up): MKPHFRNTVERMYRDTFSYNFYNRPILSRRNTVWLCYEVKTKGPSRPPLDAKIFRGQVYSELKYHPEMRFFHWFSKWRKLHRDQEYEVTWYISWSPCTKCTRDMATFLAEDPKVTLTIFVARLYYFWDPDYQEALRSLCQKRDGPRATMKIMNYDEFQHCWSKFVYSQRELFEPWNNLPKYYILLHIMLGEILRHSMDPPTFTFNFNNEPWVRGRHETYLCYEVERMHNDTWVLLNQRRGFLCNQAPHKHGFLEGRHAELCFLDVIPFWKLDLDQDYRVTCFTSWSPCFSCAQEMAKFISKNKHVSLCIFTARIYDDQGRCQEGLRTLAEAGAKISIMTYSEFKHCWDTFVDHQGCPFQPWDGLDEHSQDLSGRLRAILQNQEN
Summary of the method: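 HeLa cells stably expressing Vif and A3G-eYFP, 700 cells/well, incubated overnight at 37 deg C, then exposed to compound overnight at 37 deg C. Inhibition of Vif-mediated degradation read as increased yellow fluorescence (Ex 488/Em 500-530) by laser-scanning cytometry.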

[6] = Primary qHTS for small molecule stabilizers of the endoplasmic reticulum resident proteome: Secreted ER Calcium Modulated Protein (SERCaMP) assay (AID 1508630); also: % is scaled to controls: 0 for no effect and ±100 for the full control effect
Summary of the method: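 GLuc-SERCaMP-expressing SH-SY5Y cells, pretreated 16 h with compound, are challenged with thapsigargin to empty ER calcium stores; after 4 h, coelenterazine is added directly to the medium and luminescence is imaged.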

[7] = qHTS for Inhibitors of Plasmodium falciparum (DD2) proliferation (AID 504314); also: potency is read from the fitted curve at half-maximal effect;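 as to activity, negative = inhibition: parasite DNA measured by SYBR Green fluorescence after red cell lysis; plate controls were DMSO vehicle for no effect and artemisinin wells for full effect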
Summary of the method: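 Fluorescence read-out (ex 485/em 535 nm) of SYBR Green-stained parasite DNA quantifies intraerythrocytic growth. Cultures at 0.3% parasitemia and 2.5% hematocrit were treated for 72 h; data normalized to DMSO and 0.29 uM artemisinin wells.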

[8] = qHTS for Inhibitors of Plasmodium falciparum (GB4) proliferation (AID 504315);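 also: 0% = DMSO vehicle and -100% = 0.29 µM artemisinin control; nearly all actives have a fitted effect of over 50% in size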
Summary of the method: (§1)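 Erythrocytes infected with P. falciparum line (0.3% parasitemia, 2.5% hematocrit final) incubated with compounds 72 h at 37 °C, 5% CO2; SYBR Green lysis buffer added, fluorescence read next day. Normalized to 0.29 uM artemisinin and DMSO.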

[9] = qHTS for Inhibitors of Plasmodium falciparum (7G8) proliferation (AID 504316);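 also: 0% = DMSO vehicle and -100% = 0.29 µM artemisinin full kill; nearly all actives have a fitted effect of over 65% in size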
Summary of the method: as §1

[10] = qHTS for Inhibitors of Plasmodium falciparum (HB3) proliferation (AID 504318);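 also: 0% = DMSO vehicle and -100% = artemisinin control; nearly all actives have a fitted effect of over 60% in size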
Summary of the method: as §1

[11] = qHTS for Inhibitors of Plasmodium falciparum (CP250) proliferation (AID 504320);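 also: plate controls were DMSO vehicle for no effect and 0.29 µM artemisinin control for full effect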
Summary of the method: as §1

Cc1cc([C@](C)(N)C(=O)O)ccc1P(=O)(O)O
16.7%: max response ([4]; measured here: cell count channel max response)
13.5%: max response ([4]; measured here: lipid channel max response)
inactive: Potency [1] > 46 µM | Potency [2] > 46 µM | Potency [3] | activity change, negative = inhibition ([4]; at 57.5 µM (top of the series)) -5.09% | Potency [5] | Potency [6]

CS(=O)(=O)Nc1c(O)ccc2c1CCCC2C1=NCCN1 (stereo unspecified)
inactive: Potency [6]

NCCNC(=O)Cc1ccc(NC(=O)Cc2ccc(Nc3ncnc4c3ncn4[C@@H]3O[C@H](CO)[C@@H](O)[C@H]3O)cc2)cc1
inactive: Potency [6]

OC(CN1CCNCC1)Cn1c2ccc(Br)cc2c2cc(Br)ccc21 (stereo unspecified)
inactive: Potency [6]

C=C1/C(=C\C=C2/CCC[C@]3(C)C([C@H](C)CCCC(C)(C)O)CC[C@@H]23)C[C@@H](O)C[C@@H]1O (stereo partly specified)
inactive: activity change, negative = inhibition [6] -19.4% [at 3.88 µM]

COc1ccc2[nH]c(C(=O)c3ccccc3)cc2c1
inactive: Potency [1] > 46 µM | Potency [2] > 46 µM | Potency [5] | Potency [6]

C[N+]1(Cc2ccccc2)CCC(C(=O)OCC2CCCC2)CC1 (stereo unspecified)
inactive: Potency [6]

CC1=CC[C@@H](COc2ccccc2)O[C@@]2(C1)C(=O)N(Cc1ccccc1C(F)(F)F)c1ccccc12
inactive: Potency [7]

CC(=O)N1C(=O)NC(C)=C(C#N)C1c1ccccc1 (stereo unspecified)
inactive: Potency [7] | Potency [8] | Potency [9] | Potency [10] | Potency [11]

Cc1ccc(S(=O)(=O)NC(CCc2ccccc2)CC(=O)C(C)(C)C)cc1 (stereo unspecified)
inactive: Potency [7] | Potency [8] | Potency [9] | Potency [10] | Potency [11]

Cc1cc(C)c2c(c1)CO[C@H]([C@H](O)CO)[C@H]2C=Cc1ccccc1
inactive: Potency [7] | Potency [8] | Potency [9] | Potency [10] | Potency [11]

COCC=CC1=CC2=CC(=O)C(C)(OC(=O)c3cnc4ccccc4n3)C(=O)C2=CN1C1CC1 (stereo unspecified)
inactive: Potency [7] | Potency [8] | Potency [9] | Potency [10] | Potency [11]

COc1cc2c(cc1OC)[C@@]1(c3ccccc3)CCCC[C@H]1[C@@H]2NC(=O)C(F)(F)F
inactive: Potency [7] | Potency [8]

COc1ccc2c(c1)C(NC(=O)C(F)(F)F)CC21CCCCC1 (stereo unspecified)
inactive: Potency [7] | Potency [8] | Potency [9] | Potency [10] | Potency [11]

CC1(OC(=O)c2ccc(Cl)nc2)C(=O)C=C2C=C3CCCN3C=C2C1=O (stereo unspecified)
inactive: Potency [7] | Potency [8] | Potency [9] | Potency [10]

COC1=C[C@H](C(=O)NCc2ccc(Cl)cc2)C(C)C(c2ccccc2)CC1=O (stereo partly specified)
inactive: Potency [7] | Potency [8] | Potency [9] | Potency [10] | Potency [11]

CC1(OC(=O)c2cccs2)C(=O)C=C2C=C(c3ccsc3)OC=C2C1=O (stereo unspecified)
inactive: Potency [7] | Potency [8] | Potency [9] | Potency [10] | Potency [11]

COC(=O)N[C@H](CC(C)=O)c1cccs1
inactive: Potency [7] | Potency [8] | Potency [9] | Potency [10] | Potency [11]

COc1ccc2c(c1)O[C@H](c1ccc3c(c1)OCO3)[C@@H](OC(=O)N[C@H]1CCCc3ccccc31)C2=O
inactive: Potency [7] | Potency [8] | Potency [9] | Potency [10] | Potency [11]

COC(=O)C1=C(C)N(Cc2ccccc2)C(=NCc2cc(OC)c(OC)c(OC)c2)NC1c1cccc(F)c1 (stereo unspecified)
active: Potency [7] 1.19 µM

COC(=O)N1C(C)=Cc2ccccc2C1CC(C)=CC(C)=O (stereo unspecified)
inactive: Potency [7] | Potency [8] | Potency [9] | Potency [10] | Potency [11]

CCCCN1CCC[C@@H]1CNC(=O)c1cc(C#N)c2ccccc2c1OC
inactive: Potency [1] > 46 µM | Potency [2] > 46 µM | Potency [3] | Potency [5]

N=C(C[C@@H](O)COc1ccccc1-c1ccccc1)N1CCCCC1
inactive: Potency [1] > 46 µM | Potency [2] > 46 µM | Potency [3] | Potency [5]

COCCN1C(=O)CC[C@@]23C1=NC(C(=O)OC)=C(C(=O)OC)[C@@H]2N(Cc1ccccc1)c1ccccc13
inactive: Potency [7] | Potency [8] | Potency [9]

CCCCc1nc2c(c3c1C[C@H](C)OC3)CN(C(=O)C1CCCCC1)CC2
inactive: activity, negative = inhibition [7] -0.437% [at 1.12 µM] | Potency [8] | Potency [9] | Potency [10] | Potency [11]

COc1ccc2c(c1)O[C@@H](c1ccc3c(c1)OCO3)[C@H](O)C2=O
inactive: Potency [7] | Potency [8] | Potency [9] | Potency [10] | Potency [11]

COC(=O)[C@H]1[C@@H](c2cccc(C(F)(F)F)c2)NC(=O)N(Cc2ccccc2)[C@@H]1C
inactive: Potency [7] | Potency [8] | Potency [9] | Potency [10] | Potency [11]

C=C(CCN1C=C(C(C)=O)C(c2ccccc2)NC1=O)c1ccc(OC)cc1 (stereo unspecified)
inactive: Potency [7] | Potency [8] | Potency [9] | Potency [10] | Potency [11]

CC1=CC[C@@H](C)O[C@@]2(C1)C(=O)Nc1cccc(Br)c12
inactive: Potency [7] | Potency [8] | Potency [9] | Potency [10] | Potency [11]

From PubChem BioAssay (NCATS)
